Screening data as filed in PubChem BioAssay.
VACV Venus inh = qHTS for Stage-Specific Inhibitors of Vaccinia Orthopoxvirus: Venus Reporter Primary qHTS; Vaccinia virus Venus reporter expression, fluorescence; Potency, µM (highest dose often 36.5 µM), usual class: inhibitors; 0.46% of 330,000 active; calls by dose curve; tested in A549 cells; further: nearly all actives have a fitted effect of over 30% in size
FMDV inh = High Throughput Screening for Foot and Mouth Disease Virus Antivirals; FMDV antiviral cell-based qHTS; Potency, µM (highest dose often 57.9 µM), most hits filed as inhibitors; 1.2% of 410,000 active; AID 1159524, 2015; calls by dose curve; tested in HEK293T cells; further: read-out not given here; nearly all actives have a fitted effect of over 45% in size
LASV entry inh = qHTS for Inhibitors of binding or entry into cells for Lassa Virus; Lassa virus pseudotype entry inhibition, cell reporter; Potency, µM (titrated, usually from 37.9 µM), hits mostly inhibitors; 1.2% of 300,000 active; AID 540256, 2011; calls by dose curve; tested in HEK293 cells; further: nearly all actives have a fitted effect of over 50% in size
HCMV antiviral = qHTS Assay for inhibitors of the human cytomegalovirus (HCMV); HFF cells, HCMV-luciferase reporter, 72 h; hits give low values; activity change, negative = inhibition, % at 57.5 µM; 4.5% of 410,000 active; in the data active means activity change below about -60%; inconclusive means no clear call, values can overlap the other calls; inactive means above about -39%
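Two compound doses tested in HFFs infected with HCMV-luciferase, MOI 1 PFU/cell, 72 h at 37C. Lysate luminescence read with OneGlo; data normalized against buffer-only and 10uM Salinomycin inhibitor controls.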
Marburg entry inh = qHTS for inhibitors of binding or entry into cells for Marburg Virus | Marburg virus pseudotyped entry inhibition, cell reporter | Potency, µM (titrated, usually from 37.8 µM), actives largely listed as inhibitors | 1.8% of 300,000 active | AID 540276, 2011; calls by dose curve; tested in HEK293 cells
Vaccinia mCherry = qHTS for Stage-Specific Inhibitors of Vaccinia Orthopoxvirus: mCherry Reporter Primary qHTS; Vaccinia virus mCherry reporter infection, fluorescence; Potency, µM (top dose mostly 36.5 µM), most hits filed as inhibitors; 0.63% of 310,000 active; AID 720579, 2013; calls by dose curve; tested in A549 cells; further: nearly all actives have a fitted effect of over 35% in size
Each line names hits and unclear results; the compound was inactive in the other large screens. Compounds with a hit are over-represented: about 6.5% of the library has one in this group of screens.

c1ccc2nc3ccccc3cc2c1	none (no result: FMDV inh, LASV entry inh, HCMV antiviral, Marburg entry inh)
COc1ccc(C2CC(C(F)(F)F)n3nc(C(=O)NCc4c(C)nn(C)c4C)c(Cl)c3N2)cc1 (centres undefined)	VACV Venus inh inconclusive, HCMV antiviral -86.0, Marburg entry inh 10.3µM, Vaccinia mCherry inconclusive (no result: FMDV inh)
CCN1CCN(CCCNC(=O)c2ccc3c(Cl)c4c(nc3c2)CCCC4)CC1	VACV Venus inh 13µM, LASV entry inh inconclusive, HCMV antiviral -83, Marburg entry inh inconclusive, Vaccinia mCherry inconclusive
Cc1cc2cc(C)c3nnc(SCC(=O)N4CCN(C(=O)c5ccco5)CC4)n3c2cc1C	HCMV antiviral -73.2 (no result: FMDV inh)
Cc1ccc(C)c(Nc2nn3c(=O)c4ccc(C(=O)NCc5cccs5)cc4nc3s2)c1	VACV Venus inh inconclusive, LASV entry inh inconclusive, HCMV antiviral -98.8, Vaccinia mCherry inconclusive (no result: Marburg entry inh)
CCC1CN(CCC(=O)N2CCCN(C(=O)c3ccco3)CC2)Cc2cc(OC)ccc2O1 (centres undefined)	none (no result: LASV entry inh, HCMV antiviral, Marburg entry inh)
CCC(=O)NCCc1nc2cc(NC(=O)c3ccc(F)cc3)ccc2n1C	none (no result: VACV Venus inh, LASV entry inh, Marburg entry inh, Vaccinia mCherry)
CCN(CC)C(=O)c1sc2c(c1C)c(=O)n(CCc1ccccc1)c(=O)n2Cc1ccc(F)cc1Cl	none (no result: Marburg entry inh)
COc1ccccc1C1CCN(Cc2ccc3ccccc3c2)CC1	FMDV inh inconclusive, HCMV antiviral -67, Marburg entry inh 7.1µM
COc1ccc(Br)c2c1-c1nc(NC(=O)c3ccccc3SC)sc1C2	HCMV antiviral -62.6
Cc1ccc2[nH]c(=O)c(CN(Cc3ccco3)Cc3nnnn3Cc3ccccc3)cc2c1	none (no result: FMDV inh, LASV entry inh, HCMV antiviral, Marburg entry inh)
Cc1cc(C)c2nc3nc(C)c(C)cc3c(N)c2c1	VACV Venus inh inconclusive, LASV entry inh inconclusive, HCMV antiviral -98.8, Marburg entry inh inconclusive, Vaccinia mCherry inconclusive
Cc1ccc(C(=O)c2oc3ccccc3c2NC(=O)c2cc(-c3cc(C)ccc3O)n[nH]2)cc1	HCMV antiviral -62.7 (no result: LASV entry inh, Marburg entry inh)
O=C1C(=O)N2C(=C1C(=O)N1CCCCCC1)c1ccccc1CC21CCCC1	HCMV antiviral -66
COCCOC(=O)c1[nH]c2c(c1C)C(=O)CC(c1cc(OC)ccc1OC)C2 (centres undefined)	none (no result: LASV entry inh, Marburg entry inh)
CC(O)(COc1ccccc1)c1ccc2c(c1)CN(Cc1cccnc1)CCO2 (centres undefined)	none (no result: LASV entry inh, HCMV antiviral, Marburg entry inh)
C=CCNC(=S)NNC(=O)COc1ccc(Br)cc1	HCMV antiviral -61
O=[N+]([O-])c1ccc(OCC(O)CN(C2CCCCC2)C2CCCCC2)cc1 (centres undefined)	FMDV inh inconclusive, Marburg entry inh inconclusive
N/C(=N\N=C\c1ccc(O)cc1)c1nonc1N	LASV entry inh inconclusive, Marburg entry inh 20.6µM
Cc1cc([N+](=O)[O-])nn1Cc1ccc(C(=O)N/N=C/c2ccc(O)cc2O)cc1	VACV Venus inh inconclusive, LASV entry inh 3.55µM, HCMV antiviral inconclusive, Marburg entry inh 7.31µM, Vaccinia mCherry inconclusive
O=C(Nc1ccc(S(=O)(=O)N2CCOCC2)cc1)c1ccc(F)cc1	none
CCOC(=O)c1nnc2c(-c3ccc(F)cc3)c(C)nn2c1N	none
CCN(CC(=O)NCc1ccc(Cl)cc1)C(=O)c1cnc(Cl)c(Cl)c1	HCMV antiviral -63
CCOc1ccc(S(=O)(=O)/N=C(\N)c2ccccc2)cc1	LASV entry inh 12.6µM, Vaccinia mCherry inconclusive
CC(Sc1nnc(CC(=O)Nc2ccccc2F)n1C)C(=O)Nc1nccs1 (centres undefined)	none
O=C(Nc1ccc(S(=O)(=O)N2CCCC2)cc1)c1cnccn1	none
COc1ccc(C2NCc3ccc4c(c3-n3cccc32)OCO4)cc1O (centres undefined)	VACV Venus inh inconclusive, LASV entry inh inconclusive, Marburg entry inh 0.63µM (no result: HCMV antiviral, Vaccinia mCherry)
Cc1ccc2nc(SCC(=O)c3ccc4c(c3)NC(=O)CO4)[nH]c2c1	none
COc1ccc2oc(=O)c(C(=O)N3CCN(c4ccccc4C)CC3)cc2c1	LASV entry inh inconclusive, HCMV antiviral inconclusive, Marburg entry inh inconclusive
CCOC(=O)c1oc2ccc(CNCCO)c(Cl)c2c1C	Marburg entry inh inconclusive
N#Cc1c(NC(=S)NC(=O)c2ccccc2)sc2c1CCCCC2	none (no result: FMDV inh, LASV entry inh, HCMV antiviral, Marburg entry inh)
CCOc1ccc(C(=O)Cn2c(=O)n3nc(CCn4nc(C)cc4C)nc3c3cc(OC)c(OC)cc32)cc1	VACV Venus inh inconclusive, Vaccinia mCherry 3.55µM (no result: Marburg entry inh)
C=CCNC(=S)/N=c1/ccccn1CC	HCMV antiviral -98.0
COCC(=O)Nc1nc2ccccc2s1	none
C=CCOC(=O)C1=C(C)NC(SCC(=O)Nc2ccc(C)c(Cl)c2)=C(C#N)[C@@H]1c1ccco1	Marburg entry inh 10µM (no result: VACV Venus inh, FMDV inh, LASV entry inh, HCMV antiviral, Vaccinia mCherry)
CCOc1cccc(-c2c(C(=O)N/N=C(\C)c3ccccn3)nnn2-c2nonc2N)c1	HCMV antiviral -69 (no result: VACV Venus inh, LASV entry inh, Marburg entry inh, Vaccinia mCherry)
O=C(Nc1cccnc1Cl)c1ccc(S(=O)(=O)N2CCCCCC2)cc1	HCMV antiviral -81.6 (no result: VACV Venus inh, Vaccinia mCherry)
C=CCSc1nnc(COc2ccc(=O)n(-c3ccccc3)n2)n1CC	HCMV antiviral -93
CCC[C@H]1[C@H](N(Cc2cccs2)Cc2cccs2)CC[C@@]23CCCN2C(=O)CCC[C@@H]13	none (no result: VACV Venus inh, FMDV inh, LASV entry inh, Marburg entry inh, Vaccinia mCherry)
Clc1cccc(-n2ncc3c(N4CCCCC4)ncnc32)c1	HCMV antiviral inconclusive (no result: Marburg entry inh)
O=C1NC(=Nc2cccc(Cl)c2)SC1Cc1cccc(Cl)c1Cl (centres undefined)	LASV entry inh inconclusive, HCMV antiviral -78 (no result: FMDV inh)
COc1ccccc1-c1cc(C(=O)N/N=C/c2ccc(C)o2)c2ccccc2n1	LASV entry inh inconclusive, Marburg entry inh inconclusive
O=C(OC1CNC(C#Cc2cc3ncnc(Nc4ccc5c(ccn5Cc5cc(F)ccc5F)c4)c3s2)C1)N1CCOCC1 (centres undefined)	LASV entry inh 4µM (no result: VACV Venus inh, FMDV inh, HCMV antiviral, Marburg entry inh, Vaccinia mCherry)
COc1cc(C(=O)Nc2ccc(C)cc2)c2ccccc2n1	LASV entry inh inconclusive, HCMV antiviral -60, Marburg entry inh inconclusive
CC[n+]1c(C)sc2cc(C)ccc21	none (no result: VACV Venus inh, LASV entry inh, Marburg entry inh, Vaccinia mCherry)
Nc1ccccc1C(=O)NCCCN1CCOCC1	HCMV antiviral -104.5
O=C(N/N=C/c1ccc([N+](=O)[O-])o1)c1cc(-c2ccncc2)nc2ccccc12	LASV entry inh inconclusive, HCMV antiviral -67, Marburg entry inh inconclusive (no result: VACV Venus inh, Vaccinia mCherry)
Cc1ccccc1Cn1c(CN2CCc3ccccc3C2)nc2c1c(=O)n(C)c(=O)n2C	LASV entry inh inconclusive, Marburg entry inh inconclusive (no result: FMDV inh)
COCCCNC(=O)N1CCN(c2nnc(C)c3c(C)n(-c4ccc(Cl)cc4)nc23)CC1	VACV Venus inh inconclusive, Vaccinia mCherry 8.9µM (no result: Marburg entry inh)
COc1ccc(NC(=O)CN(C)S(=O)(=O)c2cnc[nH]2)cc1Cl	none
c1ccc(N=Nc2ccccc2)cc1	none (no result: LASV entry inh, HCMV antiviral, Marburg entry inh)
O=C(CCNC(=O)c1ccc(Br)cc1)NCC1COc2ccccc2O1 (centres undefined)	none
O=C(/C=C/c1ccncc1)c1ccc2c(c1)OCCO2	FMDV inh 28µM, LASV entry inh inconclusive, Marburg entry inh 14µM
CC1O[C@@H](O[C@H]2C(Oc3cc(O)c4c(=O)cc(-c5ccc(O)cc5)oc4c3)OC(CO)C(O)C2O)C(O)C(O)C1O (some centres undefined)	none (no result: LASV entry inh, HCMV antiviral, Marburg entry inh)
